Reference: PubChem BioAssay (NCI)
The panel holds about 79,000 compounds, 15% with a hit somewhere; the sample as a whole holds those more often. A number with no mark means an inactive call. The source made the active and inactive calls. Rule as the data show it: active = growth inhibition above about 70%; inactive = the rest.

What was measured:
[1] = NCI Yeast Anticancer Drug Screen. Data for the rad52 strain (AID 147);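 also: 0% = growth of vehicle-treated control cultures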; conditions: S. cerevisiae rad52 mutant growth inhibition, active compounds read high
In short: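 Compounds are applied to a genetically defined yeast strain lacking normal DNA damage repair, and inhibition of growth is expressed relative to cultures given vehicle only.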

[2] = NCI Yeast Anticancer Drug Screen. Data for the wt1 strain (AID 149);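 also: 0% = growth of vehicle-treated wt1 cultures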; conditions: S. cerevisiae wt1 strain (SPY 50644) growth inhibition, active compounds read high
In short: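 Vehicle-normalised growth inhibition; strain wt1; compound exposure.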

[3] = NCI Yeast Anticancer Drug Screen. Data for the rad50EPP+ strain (AID 151);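 also: 0% = growth of vehicle-treated control cultures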; conditions: S. cerevisiae rad50 mutant strain, active compounds read high
In short: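 Compounds were applied to the rad50EPP+ yeast strain, which bears a defined DNA repair alteration, and growth inhibition was determined relative to vehicle-treated cultures.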

[4] = NCI Yeast Anticancer Drug Screen. Data for the mgt1 strain (AID 153); conditions: S. cerevisiae mgt1 mutant growth inhibition, active compounds read high
In short: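 Strain: mgt1 yeast, one of a set carrying defined DNA damage repair or cell cycle control alterations. Compound-treated growth compared with vehicle.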

[5] = NCI Yeast Anticancer Drug Screen. Data for the rad50 strain (AID 155);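 also: 0% = growth of vehicle-only cultures of the same strain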; conditions: S. cerevisiae rad50 strain growth inhibition, active compounds read high
In short: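 A DNA repair-deficient yeast mutant serves as the test organism; compound-induced growth inhibition is calculated against vehicle-treated cells.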

[6] = NCI Yeast Anticancer Drug Screen. Data for the mec2-1 strain (AID 157); conditions: S. cerevisiae mec2-1 strain, active compounds read high
In short: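 Strain: mec2-1 (DNA repair/cell cycle alteration). Compound exposure, then growth measured; inhibition expressed relative to vehicle.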

[7] = NCI Yeast Anticancer Drug Screen. Data for the rad14 strain (AID 159);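 also: 0% = growth of vehicle-treated control cultures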; conditions: S. cerevisiae rad14 strain growth inhibition, active compounds read high
In short: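 Vehicle-treated cultures served as the baseline for growth inhibition of a DNA repair-mutant yeast strain exposed to each compound.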

[8] = NCI Yeast Anticancer Drug Screen. Data for the sgs1 mgt1 strain (AID 161);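 also: 0% = growth of cultures given vehicle only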; conditions: S. cerevisiae sgs1 mgt1 strain, active compounds read high
In short: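 Read-out: growth inhibition vs vehicle controls. Cells: mutant yeast strain deficient in DNA damage repair.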

[9] = NCI Yeast Anticancer Drug Screen. Data for the CLN2oe strain (AID 163);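 also: 0% = growth of vehicle-only control cultures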; conditions: S. cerevisiae CLN2oe strain, active compounds read high
In short: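 Growth of a genetically modified yeast strain is measured after compound exposure and compared with cultures given vehicle alone.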

[10] = NCI Yeast Anticancer Drug Screen. Data for the cln2 rad14 strain (AID 165);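 also: 0% = growth equal to vehicle treated cultures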; conditions: S. cerevisiae cln2 rad14 strain, active compounds read high
In short: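 Compounds are applied to the cln2 rad14 yeast strain, and growth is then compared with that of vehicle-treated cultures to give inhibition.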

[11] = NCI Yeast Anticancer Drug Screen. Data for the bub3 strain (AID 167); conditions: S. cerevisiae bub3 mutant strain, active compounds read high
In short: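 Inhibition values come from growth of compound-treated mutant yeast normalised to vehicle-treated controls.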

[12] = NCI Yeast Anticancer Drug Screen. Data for the wt2 strain (AID 169);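 also: 0% = growth of vehicle-treated yeast cultures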; conditions: S. cerevisiae wt2 strain growth inhibition, active compounds read high
In short: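 This strain belongs to a panel of yeast strains with defined genetic alterations in DNA damage repair or cell cycle control. Compounds are applied, and growth inhibition is measured against vehicle-treated cultures.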

[13] = NCI Yeast Anticancer Drug Screen. Data for the mlh1 strain (AID 171);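 also: 0% = growth of vehicle-treated control cultures of the same strain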; conditions: S. cerevisiae mlh1 strain growth inhibition, active compounds read high
In short: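 Growth of the mutant yeast strain after compound exposure, expressed as inhibition relative to vehicle-only controls.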

[14] = NCI Yeast Anticancer Drug Screen. Data for the sgs1 strain (AID 173);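 also: 0% = growth of vehicle-only control cultures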; conditions: S. cerevisiae sgs1 mutant, active compounds read high
In short: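 Growth of a yeast strain bearing a defined genetic alteration is measured after compound treatment. Inhibition is expressed relative to vehicle-only controls.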

[15] = NCI Yeast Anticancer Drug Screen. Data for the mlh1 rad18 strain (AID 175); conditions: S. cerevisiae mlh1 rad18 strain growth inhibition, active compounds read high
In short: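 Read-out is yeast growth inhibition, calculated against vehicle-only controls. The compound was applied to a strain engineered with DNA damage repair alterations.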

[16] = at 5.0 µM (retest, dose inferred, filed as 0.5)
[17] = at 50.0 µM (retest, dose inferred, filed as 5.0)

For `CC1(C)C(=O)OC(n2cc(F)c(=O)[nH]c2=O)C1=O` (stereo unspecified), the growth inhibition ([1]; at 1.2 µM) was -32%, the growth inhibition ([1]; at 3.7 µM) was -22% and the growth inhibition ([1]; at 11.0 µM) was -27%. The growth inhibition ([1]; at 33.0 µM) was -8%, the growth inhibition ([1]; at 100.0 µM) was 26% and the growth inhibition ([2]; at 1.2 µM) was -39%. It also gave a growth inhibition ([2]; at 3.7 µM) of -43%, a growth inhibition ([2]; at 11.0 µM) of -18% and a growth inhibition ([2]; at 33.0 µM) of -36%. For the same compound, the growth inhibition ([2]; at 100.0 µM) was 1%, the growth inhibition ([3]; at 1.2 µM) was -30% and the growth inhibition ([3]; at 3.7 µM) was -29%. It also gave a growth inhibition ([3]; at 11.0 µM) of -7%, a growth inhibition ([3]; at 33.0 µM) of 21% and a growth inhibition ([3]; at 100.0 µM) of 56%. For the same compound, the growth inhibition ([4]; at 1.2 µM) was 19%, the growth inhibition ([4]; at 3.7 µM) was 32% and the growth inhibition ([4]; at 11.0 µM) was 34%. For the same compound, the growth inhibition ([4]; at 33.0 µM) was 49%, the growth inhibition ([4]; at 100.0 µM) was 67% and the growth inhibition ([5]; at 1.2 µM) was -11%. The growth inhibition ([5]; at 3.7 µM) was -10%, the growth inhibition [5, 16] was 25% and the growth inhibition ([5]; at 11.0 µM) was 3%. The growth inhibition ([5]; at 33.0 µM) was 17%, the growth inhibition [5, 17] was 74% (active) and the growth inhibition ([5]; at 50.0 µM) was 6.6%. The growth inhibition ([5]; at 100.0 µM) was 37%, the growth inhibition ([6]; at 1.2 µM) was -31% and the growth inhibition ([6]; at 3.7 µM) was -5%. It also gave a growth inhibition [6, 16] of 1%, a growth inhibition ([6]; at 11.0 µM) of -11% and a growth inhibition ([6]; at 33.0 µM) of 9%. For the same compound, the growth inhibition [6, 17] was 34%, the growth inhibition ([6]; at 50.0 µM) was 2.95% and the growth inhibition ([6]; at 100.0 µM) was 60%. It also gave a growth inhibition ([7]; at 1.2 µM) of -36%, a growth inhibition ([7]; at 3.7 µM) of -37% and a growth inhibition ([7]; at 11.0 µM) of -18%. The growth inhibition ([7]; at 33.0 µM) was -15%, the growth inhibition ([7]; at 100.0 µM) was -8% and the growth inhibition [8, 16] was 36%. The growth inhibition [8, 17] was 80% (active), the growth inhibition ([8]; at 50.0 µM) was 30% and the growth inhibition ([9]; at 1.2 µM) was 12%. The growth inhibition ([9]; at 3.7 µM) was 13%, the growth inhibition ([9]; at 11.0 µM) was -1% and the growth inhibition ([9]; at 33.0 µM) was 30%. It also gave a growth inhibition ([9]; at 100.0 µM) of -1%, a growth inhibition [10, 16] of 27% and a growth inhibition [10, 17] of 45%. It also gave a growth inhibition ([10]; at 50.0 µM) of 56.8%, a growth inhibition ([11]; at 1.2 µM) of 19% and a growth inhibition ([11]; at 3.7 µM) of 21%. For the same compound, the growth inhibition [11, 16] was 45%, the growth inhibition ([11]; at 11.0 µM) was 19% and the growth inhibition ([11]; at 33.0 µM) was 37%. The growth inhibition [11, 17] was 62%, the growth inhibition ([11]; at 50.0 µM) was 27.1% and the growth inhibition ([11]; at 100.0 µM) was 39%. The growth inhibition ([12]; at 1.2 µM) was 5%, the growth inhibition ([12]; at 3.7 µM) was 20% and the growth inhibition ([12]; at 11.0 µM) was 17%. For the same compound, the growth inhibition ([12]; at 33.0 µM) was 43%, the growth inhibition ([12]; at 100.0 µM) was 51% and the growth inhibition ([13]; at 1.2 µM) was -14%. For the same compound, the growth inhibition ([13]; at 3.7 µM) was -15%, the growth inhibition ([13]; at 11.0 µM) was -2% and the growth inhibition ([13]; at 33.0 µM) was 19%. For the same compound, the growth inhibition ([13]; at 100.0 µM) was 49%, the growth inhibition ([14]; at 1.2 µM) was -17% and the growth inhibition ([14]; at 3.7 µM) was -13%. For the same compound, the growth inhibition ([14]; at 11.0 µM) was -2%, the growth inhibition ([14]; at 33.0 µM) was 45% and the growth inhibition ([14]; at 100.0 µM) was 67%. For the same compound, the growth inhibition [15, 16] was 13%, the growth inhibition [15, 17] was 48% and the growth inhibition ([15]; at 50.0 µM) was 15.7%.

With `CCCCCCCCC/C=C/C=C/C(=O)NCC(=O)NC1C(O)C(O)C(Nc2ncnc3nc[nH]c23)OC1C(O)CO` (stereo unspecified) the growth inhibition ([1]; at 1.2 µM) was -19%, the growth inhibition ([1]; at 3.7 µM) was 11% and the growth inhibition ([1]; at 11.0 µM) was 10%. It also gave a growth inhibition ([1]; at 33.0 µM) of 69%, a growth inhibition ([1]; at 100.0 µM) of 67% and a growth inhibition ([2]; at 1.2 µM) of -41%. It also gave a growth inhibition ([2]; at 3.7 µM) of -23%, a growth inhibition ([2]; at 11.0 µM) of -27% and a growth inhibition ([2]; at 33.0 µM) of 33%. For the same compound, the growth inhibition ([2]; at 100.0 µM) was 20%, the growth inhibition ([3]; at 1.2 µM) was -19% and the growth inhibition ([3]; at 3.7 µM) was -17%. For the same compound, the growth inhibition ([3]; at 11.0 µM) was -15%, the growth inhibition ([3]; at 33.0 µM) was -36% and the growth inhibition ([3]; at 100.0 µM) was -48%. For the same compound, the growth inhibition ([4]; at 1.2 µM) was -33%, the growth inhibition ([4]; at 3.7 µM) was -22% and the growth inhibition ([4]; at 11.0 µM) was -14%. It also gave a growth inhibition ([4]; at 33.0 µM) of 43%, a growth inhibition ([4]; at 100.0 µM) of 39% and a growth inhibition ([5]; at 1.2 µM) of -53%. It also gave a growth inhibition ([5]; at 3.7 µM) of -47%, a growth inhibition [5, 16] of 47% and a growth inhibition ([5]; at 11.0 µM) of -52%. The growth inhibition ([5]; at 33.0 µM) was -75%, the growth inhibition [5, 17] was 83% (active) and the growth inhibition ([5]; at 50.0 µM) was 16.9%. The growth inhibition ([5]; at 100.0 µM) was -24%, the growth inhibition ([6]; at 1.2 µM) was -61% and the growth inhibition ([6]; at 3.7 µM) was -30%. It also gave a growth inhibition [6, 16] of 9%, a growth inhibition ([6]; at 11.0 µM) of 14% and a growth inhibition ([6]; at 33.0 µM) of -11%. For the same compound, the growth inhibition [6, 17] was 43%, the growth inhibition ([6]; at 50.0 µM) was 6.95% and the growth inhibition ([6]; at 100.0 µM) was -27%. It also gave a growth inhibition ([7]; at 1.2 µM) of -17%, a growth inhibition ([7]; at 3.7 µM) of -5% and a growth inhibition ([7]; at 11.0 µM) of -8%. It also gave a growth inhibition ([7]; at 33.0 µM) of 8%, a growth inhibition ([7]; at 100.0 µM) of 51% and a growth inhibition [8, 16] of 2%. For the same compound, the growth inhibition [8, 17] was -55%, the growth inhibition ([8]; at 50.0 µM) was 69.2% and the growth inhibition ([9]; at 1.2 µM) was 4%. The growth inhibition ([9]; at 3.7 µM) was 8%, the growth inhibition ([9]; at 11.0 µM) was 11% and the growth inhibition ([9]; at 33.0 µM) was 18%. It also gave a growth inhibition ([9]; at 100.0 µM) of -11%, a growth inhibition [10, 16] of -1% and a growth inhibition [10, 17] of -13%. It also gave a growth inhibition ([10]; at 50.0 µM) of 10.8%, a growth inhibition ([11]; at 1.2 µM) of -64% and a growth inhibition ([11]; at 3.7 µM) of -38%. It also gave a growth inhibition [11, 16] of 5%, a growth inhibition ([11]; at 11.0 µM) of -58% and a growth inhibition ([11]; at 33.0 µM) of 5%. It also gave a growth inhibition [11, 17] of -16%, a growth inhibition ([11]; at 50.0 µM) of 24.9% and a growth inhibition ([11]; at 100.0 µM) of 3%. For the same compound, the growth inhibition ([12]; at 1.2 µM) was 7%, the growth inhibition ([12]; at 3.7 µM) was 24% and the growth inhibition ([12]; at 11.0 µM) was 53%. For the same compound, the growth inhibition ([12]; at 33.0 µM) was 61%, the growth inhibition ([12]; at 100.0 µM) was 56% and the growth inhibition ([13]; at 1.2 µM) was -44%. For the same compound, the growth inhibition ([13]; at 3.7 µM) was -38%, the growth inhibition ([13]; at 11.0 µM) was -50% and the growth inhibition ([13]; at 33.0 µM) was 18%. For the same compound, the growth inhibition ([13]; at 100.0 µM) was -29%, the growth inhibition ([14]; at 1.2 µM) was -21% and the growth inhibition ([14]; at 3.7 µM) was 8%. For the same compound, the growth inhibition ([14]; at 11.0 µM) was 14%, the growth inhibition ([14]; at 33.0 µM) was 65% and the growth inhibition ([14]; at 100.0 µM) was 59%. The growth inhibition [15, 16] was 20%, the growth inhibition [15, 17] was 41% and the growth inhibition ([15]; at 50.0 µM) was 49.4%.
